# Screening data from PubChem BioAssay.
# Mtb bLac sens = beta-lactam sensitization of Mtb H37Rv, H37Rv; M. tuberculosis H37Rv growth with meropenem, percent inhibition; inhibition, % at 25 µM; hit rate 0.27% among 330,000; call rule not given here;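 further: growth measured after seven days incubation then overnight dye step; 0% = bacteria only wells and 100% = bacteria with antibiotic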
# CCHF vOTU inh-1 = CCHFV vOTU protease inhibitors, primary screen, biochemical, Pep-AMC substrate, fluorescence. inhibition, % at 11.5 µM. hit rate 0.55% among 370,000. AID 651958, 2012; further: 0% = vehicle wells with enzyme and 100% = no enzyme wells
# MazF activator = activators of E. coli MazEF toxin-antitoxin RNase, primary screen, biochemical, fluorescence, uHTS; Endoribonuclease toxin MazF (Escherichia coli (strain K12)), P0AE70; FAM/BHQ RNA-DNA oligo cleavage fluorescence, 5 h; activation, % at 20 µM; hit rate 0.32% among 350,000; AID 504720, 2011; in the data active means activation above about 50%
# Target sequence (P0AE70 whole entry, looked up): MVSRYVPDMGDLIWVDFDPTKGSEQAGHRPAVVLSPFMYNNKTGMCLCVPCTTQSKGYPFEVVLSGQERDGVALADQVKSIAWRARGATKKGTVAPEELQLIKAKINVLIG
# GDH-TPI inh = GDH-TPI coupling enzyme inhibitors, primary screen, artefact control for M. tuberculosis FBA inhibitor project, biochemical, absorbance, full deck; GDH-TPI coupled enzyme counterscreen, NADH absorbance; inhibition, % at 4.8 µM; hit rate 1.2% among 360,000; AID 588335, 2011;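 further: 0% = DMSO wells and 100% = wells lacking the enzyme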
# FBA Mtb inh = Mtb FBA enzyme inhibitors, primary screen, biochemical, fluorescence, strain H37Rv; hit rate 2.3% among 360,000; Fructose-bisphosphate aldolase (Mycobacterium tuberculosis (strain ATCC 25618 / H37Rv)), …; purified M. tuberculosis FBA, fluorescence read-out; inhibition, % at 1 µM; in the data active means inhibition above about 27%;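 further: 0% = vehicle and 100% = reference inhibitor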
# Target sequence (P9WQA3 whole entry, looked up): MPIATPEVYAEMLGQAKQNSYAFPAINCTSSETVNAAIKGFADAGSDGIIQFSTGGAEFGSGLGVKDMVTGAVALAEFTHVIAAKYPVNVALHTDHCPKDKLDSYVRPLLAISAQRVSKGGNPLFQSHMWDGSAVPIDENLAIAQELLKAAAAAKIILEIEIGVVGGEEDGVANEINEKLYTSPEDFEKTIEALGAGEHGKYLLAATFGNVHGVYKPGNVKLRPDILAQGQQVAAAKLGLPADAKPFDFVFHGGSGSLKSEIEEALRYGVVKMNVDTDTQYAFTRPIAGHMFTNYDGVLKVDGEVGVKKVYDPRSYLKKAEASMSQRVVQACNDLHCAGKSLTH
# CCHF vOTU inh-2 = CCHFV vOTU protease inhibitors, confirmation, biochemical, Pep-AMC substrate, fluorescence. shares compounds with CCHF vOTU inh-1. Recombinant CCHFV vOTU. inhibition, % at 11.5 µM. hit rate 17% among 1,900. AID 686976, 2013
# Active calls of the source: *; . = no result shown; ! = repeats disagree. Rows were chosen to be rich in hits. Some 4% of all compounds tested hit in one or more screens of this group. Unless noted, no stated cut-off is given here; in the data, active means inhibition above about 30%; inactive means the rest.
SMILES,Mtb bLac sens,CCHF vOTU inh-1,MazF activator,GDH-TPI inh,FBA Mtb inh,CCHF vOTU inh-2
CCc1cccc(OCC(=O)Nc2ccc(C(=O)O)cc2NC(=O)COc2cccc(CC)c2)c1,-2,33*,4,-8,-1,5
CN1/C(=C\C=C2C(=O)NC(=O)NC2=O)C(C)(C)c2ccccc21,-1,36*,-67,-7,-47,37*
O=C(N=C1c2ccccc2CN1c1ccccc1)c1cccc([N+](=O)[O-])c1,-10,30*,-18,1,-2,-12
CN1/C(=C/c2cccc[n+]2CCO)Sc2ccccc21,-9,10,-32,13,-7,.
NC(=S)N/N=C/c1ccc(OC(=O)c2cccnc2)cc1,97,6,-7,6,-2,.
CCS(=O)(=O)c1ccc2oc(Nc3ccc(C(C)(C)C)cc3)nc2c1,4,30*,0,-9,-1,-9
O=C(O)CC1S/C(=N/N=C/c2ccc(-c3ccc(Cl)cc3[N+](=O)[O-])o2)NC1=O (stereo not given),5,36*,12,33*,-3,15
COc1cc(-c2cc(=O)c3ccc(O)cc3o2)cc(OC)c1OC,.,-1,.,14,9,.
CCC(C)[C@H](NC(=O)OC(C)(C)C)C(=O)N/N=C/c1ccc2nccnc2c1 (stereo not given in full),.,-6,7,27,4,.
COc1ccc(OC)c(/C=C/C(=O)N(C)CC(=O)Nc2ccc(C)cc2)c1,4,-80,6,25,23,.
CCc1cc(-c2onc(C)c2-c2cscn2)c(O)cc1OC,-1,31*,-1,-1,1,-7
COc1ccc(CNC(=O)C2CCCN(c3nc4ccccc4o3)C2)cc1 (stereo not given),.,7,.,.,.,.
O=C(NC1C2CC3CC(C2)CC1C3)C1CCCCC1 (stereo not given),6,-1,-4,-29,-3,.
Cc1cccc2cc(C#N)c(N3CCN(C)CC3)nc12,3,-12,1,-8,5,.
CCN(CC)c1ccc2nc3ccccc3[n+](CC)c2c1,99,.,6,14,-3,.
CN(CCc1ccccn1)C(=O)Cn1nc(-c2ccccc2)ccc1=O,.,-1,.,.,.,.
O=C(CN1C(=O)CCC1=O)Nc1nc(-c2ccccn2)cs1,7,10,-16,-4,1,.
O=C(CCCCCN1C(=O)C2C3C=CC(C3)C2C1=O)Nc1ccc2ncccc2c1 (stereo not given),.,69*,.,.,.,18
CN1CC=C(c2ccc(C(F)(F)F)cc2)N(c2ccc(Br)cc2)C1=O,.,4,.,.,.,.
COc1cc2c(cc1OC)-c1c(OC)c(OC)cc3c1[C@H](C2)N(C)CC3,-1,89*,5,-1,7,79*
CC(C)(C)OC(=O)NCc1cc2c(cc1/C=C/S(=O)(=O)NCc1ccc(F)cc1)OCO2,.,10,.,.,.,.
COc1ccc(C(=O)CC(=O)C(=O)NCCc2cccc(C)c2)cc1,2,31*,8,27,-1,-5
Cc1ccc2[nH]c(=O)c(CN(Cc3cccnc3)Cc3nnnn3CC3CCCO3)cc2c1 (stereo not given),0,0,-9,19,2,.
COc1ccc(Cn2c(NC(=O)c3ccccc3)nc(Cc3ccccc3)c2Cc2ccccc2)cc1,.,6,.,.,.,.
CCN(Cc1cc(=O)n2ccsc2n1)c1cccc2ccccc12,-4,54*,-11,5,2,-4
SMILES,Mtb bLac sens,CCHF vOTU inh-1,MazF activator,GDH-TPI inh,FBA Mtb inh,CCHF vOTU inh-2
CC1=CC(C)(C)N2C(=O)C(=Nc3ccc(O)cc3)c3cccc1c32,18,82*,11,8,0,-10
COC(=O)CSc1nnc(CNc2ccc(OC)cc2)n1C,26,39*,1,-2,8,-22
COc1ccc(NS(=O)(=O)c2ccc(O)c(NC(=O)c3ccc(S(=O)(=O)N4CCCC4)cc3)c2)cc1,-10,34*,-3,12,-2,-6
CCC(CO)Nc1cccc2c1S(=O)(=O)N(Cc1cn(Cc3ccc(Cl)cc3)nn1)Cc1ccccc1O2 (stereo not given),.,-2,.,.,.,.
CCn1c2ccccc2c2cc([N+](=O)[O-])ccc21,-5,-9,6,3,3,.
O=C(N/N=C/c1cc(Br)ccc1O)c1cccc(N2CCCC2=O)c1,10,32*,4,27,5,-15
CC(=O)N(/N=C1\Sc2ccccc2C1=O)c1cccc(C)c1,34,36*,4,2,-14,37*
Cc1cc(NS(=O)(=O)c2ccc(NC(=O)c3oc4ccccc4c3C)cc2)no1,34,31*,-10,16,1,-5
O=C(/C=C/c1ccc([N+](=O)[O-])s1)N1CCCCC1,100,32*,-2,16,-3,32*
C[C@@H]1ON(C)[C@H]2C[C@H]3c4[nH]c5c(-c6ccccc6)cccc5c4CCN3C(=O)[C@@H]12,.,-43,.,.,.,.
O=C(COC(=O)c1ccc([N+](=O)[O-])s1)Nc1cccc(S(=O)(=O)NC2=NCCCCC2)c1,-4,58*,3,9,4,35*
CC(NC(=O)c1ccc(OC2CCN(C(=O)c3cccnc3)CC2)cc1)C1CC1 (stereo not given),-1,7,14,-4,2,.
O=C(CCN1C(=O)/C(=C/c2cccs2)SC1=S)Nc1ccc(C(=O)O)c(O)c1,56,32*,6,6,-10,2
CCC1Sc2ccc(S(=O)(=O)CCC(=O)Nc3ccc(OC(F)(F)F)cc3)cc2NC1=O (stereo not given),1,39*,-16,2,-2,8
COc1cccc(/C=C2\CC3(OC(=O)C4CCCC4)CCCN2C3)c1 (stereo not given),.,3,.,.,.,.
COc1ccc(OCCOC(=O)CN2C(=O)NC3(CCCC3)C2=O)cc1,-10,5,-4,-5,1,.
CC(C)Cc1nc2sc3c(NCc4ccco4)ncnc3c2c2c1COC(C)(C)C2,13,-2,9,11,4,.
O=S1(=O)c2c(cccc2N2CCSCC2)Oc2ccccc2CN1Cc1cn(Cc2cccc(C(F)(F)F)c2)nn1,.,2,.,.,.,.
CN(CC(O)COc1c(F)cc(Br)cc1F)C1CCCCC1 (stereo not given),-5,4,10,3,2,.
COc1ccc(C(=O)NCCc2cccc(Cl)c2)cc1OC1CCN(C(C)=O)CC1,9,17,7,0,4,.
COc1cc(-c2nc(-c3ccc4c(c3)-c3ccccc3S4(=O)=O)c(-c3ccccc3)[nH]2)cc(OC)c1O,61,17,3,9,-2,.
